# Laboratory results taken from the antibiotic and cytotoxicity screens of Wong et al. (2023).
# The campaign covered roughly 39,000 compounds. About 3,300 (8.5%) were called active. The sample holds actives, similar compounds and a random draw of the others, so the mix is not that of the screen.
# Test system: HepG2
# Test: cytotoxicity call (relative viability < 0.9)
# Settings: 10 µM
row,SMILES,cytotoxicity call
1,C[C@H](CO)N1C[C@H](C)[C@H](CN(C)C(=O)Nc2cccc3ccccc23)Oc2c(NC(=O)Nc3ccc(C(F)(F)F)cc3)cccc2C1=O,active
2,C=CCNS(=O)(=O)c1cccc2nonc12,inactive
3,C[C@@H]1CN([C@H](C)CO)S(=O)(=O)c2ccc(C#Cc3ccncc3)cc2O[C@@H]1CN(C)C(=O)Nc1ccc2c(c1)OCO2,active
4,C[C@@H]1CN([C@@H](C)CO)S(=O)(=O)c2ccc(C#Cc3ccccc3F)cc2O[C@@H]1CN(C)C(=O)Cc1cccnc1,active
5,C[C@H](CO)N1C[C@H](C)[C@H](CN(C)Cc2ccc(C(F)(F)F)cc2)OCCCC[C@H](C)Oc2ccc(NC(=O)NC3CCCCC3)cc2C1=O,inactive
6,C[C@H](CO)N1C[C@H](C)[C@@H](CN(C)C)OCCCC[C@H](C)Oc2ccc(NC(=O)Nc3ccc(C(F)(F)F)cc3)cc2C1=O,inactive
7,C[C@H]1CN([C@@H](C)CO)C(=O)c2cccc(NC(=O)Nc3ccc(F)cc3)c2O[C@H]1CN(C)CC1CCCCC1,inactive
8,OCCN1CCN(c2ncnc3c2ncn3[C@H]2CN(Cc3ccccc3)C[C@@H](CO)O2)CC1,inactive
9,C=CCOC(=O)[C@H]1[C@@H]2C(=O)O[C@@H](c3ccccc3)[C@@H](c3ccccc3)N2[C@@H](c2ccc(OCCOC(=O)[C@@H]3C[C@@H]4C(=O)NCC(=O)N4[C@@H]3c3cccc(OCCO)c3)cc2)[C@]12C(=O)Nc1ccc(I)cc12,inactive
10,C[C@H]1CN([C@@H](C)CO)C(=O)c2c(c3ccccc3n2C)-c2ccccc2CO[C@@H]1CN(C)C(=O)Nc1ccccc1C(F)(F)F,inactive
11,C[C@H](CO)N1C[C@H](C)[C@@H](CN(C)Cc2ccc(-c3ccccc3)cc2)Oc2ccc(NS(=O)(=O)c3ccc(F)cc3)cc2C1=O,active
12,C[C@H](CO)N1C[C@H](C)[C@@H](CN(C)Cc2ccc(C(=O)O)cc2)OCCCC[C@H](C)Oc2ccc(NS(=O)(=O)c3ccccc3)cc2C1=O,inactive
13,CC1(C)C=Cc2c(c3c(c4c(=O)c(-c5ccc(O)c(O)c5)coc24)OC(C)(C)CC3)O1,active
14,COc1ccc(CN(C)C[C@H]2OCCCC[C@H](C)Oc3ccc(NS(=O)(=O)c4ccc(Cl)cc4)cc3C(=O)N([C@@H](C)CO)C[C@H]2C)cc1,inactive
15,COc1ccccc1-c1cnc2c(c1)C(=O)N([C@H](C)CO)C[C@@H](C)[C@@H](CN(C)C(=O)c1ccncc1)O2,inactive
16,CCc1nc2ccc(C(=O)Nc3cc(-c4ccccc4)ccc3OC)cn2c1N(CCN(C)C)CC1CC1,active
17,C[C@@H]1CCCCO[C@@H](CN(C)C(=O)c2ccncc2)[C@@H](C)CN([C@@H](C)CO)C(=O)c2cc(NS(=O)(=O)c3cn(C)cn3)ccc2O1,inactive
18,O=C1OCC=C[C@H]2O[C@@]34C=CCN(CCN5CCOCC5)C(=O)[C@H]3N(CCCCCCO)C(=O)[C@@H]4[C@@H]12,inactive
19,C[C@@H]1CN([C@H](C)CO)C(=O)c2cc(NC(=O)c3ccncc3)ccc2O[C@@H]1CN(C)Cc1ccc2c(c1)OCO2,inactive
20,CC(CCC(=O)O)C1CCC2C3C(O)CC4CC(O)CCC4(C)C3CCC12C (configuration not stated),inactive
21,CN(C)CC#Cc1ccc([C@@H]2[C@H](CO)N3C(=O)CN(C(=O)CN(C)C)C[C@@H]23)cc1,inactive
22,CO[C@@H]1CN(C)C(=O)c2ccc(NC(=O)c3ccccc3)cc2OC[C@@H](C)N(C(=O)CN(C)C)C[C@@H]1C,inactive
23,C[C@H]1CN([C@@H](C)CO)C(=O)c2cccc(NC(=O)C3CC3)c2O[C@@H]1CN(C)Cc1ccc(Oc2ccccc2)cc1,inactive
24,C[C@H](CO)N1C[C@H](C)[C@@H](CN(C)Cc2ccccc2)Oc2ccc(NC(=O)Nc3cccc4ccccc34)cc2CC1=O,active
25,Cc1noc(C)c1S(=O)(=O)Nc1ccc2c(c1)CC(=O)N([C@H](C)CO)C[C@H](C)[C@H](CN(C)Cc1ccc(Oc3ccccc3)cc1)O2,inactive
26,C[C@H](CO)N1C[C@H](C)[C@H](CN(C)S(=O)(=O)c2ccc(F)cc2)Oc2ccc(NC(=O)c3ccncc3)cc2CC1=O,inactive

row,SMILES,cytotoxicity call
1,CCS(=O)(=O)N[C@@H]1C=C[C@H](CC(=O)NCc2ccccn2)O[C@@H]1CO,inactive
2,C[C@H]1CCCCO[C@H](CN(C)S(=O)(=O)c2ccc(Cl)cc2)[C@@H](C)CN([C@@H](C)CO)C(=O)c2cc(NC(=O)CCC(F)(F)F)ccc2O1,active
3,C[C@@H]1CN([C@H](C)CO)C(=O)c2cc(NS(=O)(=O)c3ccc(F)cc3)ccc2O[C@@H]1CN(C)S(=O)(=O)c1ccccc1,inactive
4,Cc1noc(C)c1NC(=O)N(C)C[C@H]1Oc2c(NS(=O)(=O)c3c(C)noc3C)cccc2C(=O)N([C@@H](C)CO)C[C@H]1C,inactive
5,C[C@H](CO)N1C[C@H](C)[C@@H](CN(C)S(=O)(=O)c2ccc(F)cc2)Oc2ccc(NC(=O)CCCN(C)C)cc2CC1=O,inactive
6,C[C@H](CO)N1C[C@H](C)[C@H](CN(C)S(=O)(=O)c2ccc(Oc3ccccc3)nc2)OCc2cnnn2CCCC1=O,inactive
7,Cc1ccc(S(=O)(=O)N(C)C[C@@H]2OCCCC[C@@H](C)Oc3ccc(NC(=O)c4ccccc4)cc3C(=O)N([C@@H](C)CO)C[C@H]2C)cc1,inactive
8,O=C(N/N=C/[C@@H](O)[C@H](O)[C@H](O)CO)c1ccccc1O,inactive
9,Cc1noc(C)c1S(=O)(=O)Nc1cccc2c1O[C@@H](CN(C)Cc1ccc(Oc3ccccc3)cc1)[C@@H](C)CN([C@@H](C)CO)C2=O,inactive
10,C[C@@H]1CCCCO[C@H](CN(C)C(=O)Nc2ccc(C(F)(F)F)cc2)[C@H](C)CN([C@@H](C)CO)C(=O)c2cc(NC(=O)c3ccccc3)ccc2O1,inactive
11,C[C@@H]1CCCCO[C@@H](CN(C)S(=O)(=O)c2ccc(F)cc2)[C@@H](C)CN([C@H](C)CO)C(=O)c2cc(NC(=O)Nc3ccc(F)cc3)ccc2O1,inactive
12,C[C@H](CO)N1C[C@H](C)[C@H](CN(C)Cc2ccncc2)Oc2ccc(NS(=O)(=O)c3cn(C)cn3)cc2CC1=O,inactive
13,COc1cccc(C#Cc2cnc3c(c2)C(=O)N([C@H](C)CO)C[C@H](C)[C@@H](CN(C)C(=O)C2CCC2)O3)c1,inactive
14,CNC[C@H]1OCCCC[C@H](C)Oc2ccc(NC(=O)Nc3ccc(C(F)(F)F)cc3)cc2C(=O)N([C@H](C)CO)C[C@@H]1C,inactive
15,COC(=O)c1c2oc(c1C(=O)OC)C(=O)N(C)Cc1cn(nn1)C[C@@H](Cc1ccccc1)NC(=O)N[C@H](COC(=O)NCCCCCC(=O)NO)CC2,inactive
16,Cn1c(=O)c2[nH]cnc2n(C)c1=O.NCCN,inactive
17,Cc1ccc(S(=O)(=O)N(C)C[C@@H]2OCCCC[C@H](C)Oc3ccc(NC(=O)C4CCCCC4)cc3C(=O)N([C@H](C)CO)C[C@@H]2C)cc1,inactive
18,C[C@@H]1CCCCO[C@H](CN(C)Cc2ccc3c(c2)OCO3)[C@H](C)CN([C@H](C)CO)C(=O)c2cc(NC(=O)Nc3cccc4ccccc34)ccc2O1,inactive
19,C[C@@H]1CN([C@H](C)CO)C(=O)Cc2cc(NC(=O)Cc3cn(C)c4ccccc34)ccc2O[C@@H]1CN(C)Cc1ccc(C(F)(F)F)cc1,active
20,O=C(C[C@H]1CC[C@@H]2[C@H](COC[C@@H](O)CN2S(=O)(=O)c2ccccc2)O1)N[C@@H]1CCN(Cc2ccccc2)C1,inactive
21,COc1ccc(NC(=O)Nc2ccc3c(c2)C(=O)N([C@H](C)CO)C[C@@H](C)[C@@H](CN(C)Cc2ccc(C(F)(F)F)cc2)OCCCC[C@@H](C)O3)cc1,active
22,C[C@H]1CN([C@@H](C)CO)C(=O)c2cccc(NC(=O)Nc3ccc(F)cc3)c2O[C@H]1CN(C)Cc1ccc(-c2ccccc2)cc1,inactive
23,CN1C(=O)c2cc(NC(=O)C3CCOCC3)ccc2OC[C@@H]2O[C@H](CC(=O)NCCc3ccncc3)CC[C@@H]21,inactive
24,C[C@H]1CCCCO[C@@H](CN(C)C(=O)Nc2ccc(F)cc2)[C@@H](C)CN([C@@H](C)CO)C(=O)c2cc(NS(=O)(=O)c3ccccc3)ccc2O1,inactive
25,C[C@@H]1CN([C@@H](C)CO)C(=O)c2cccc(NC(=O)Nc3ccc(C(F)(F)F)cc3)c2O[C@@H]1CN(C)S(C)(=O)=O,inactive
26,C[C@H]1CN([C@@H](C)CO)C(=O)c2cc(NC(=O)Nc3ccccc3)ccc2O[C@@H]1CN(C)Cc1ccc(Oc2ccccc2)cc1,active
